39 targets from the supplement of paper PMC10849652 can be followed below.

Of roughly 8,800 targets only a part is listed; those with a hit were picked by preference. About 0.5% of all pairs of compound and target were hits.

Sequence of UniProt Q9UBU8 (Q9UBU8 whole entry, looked up): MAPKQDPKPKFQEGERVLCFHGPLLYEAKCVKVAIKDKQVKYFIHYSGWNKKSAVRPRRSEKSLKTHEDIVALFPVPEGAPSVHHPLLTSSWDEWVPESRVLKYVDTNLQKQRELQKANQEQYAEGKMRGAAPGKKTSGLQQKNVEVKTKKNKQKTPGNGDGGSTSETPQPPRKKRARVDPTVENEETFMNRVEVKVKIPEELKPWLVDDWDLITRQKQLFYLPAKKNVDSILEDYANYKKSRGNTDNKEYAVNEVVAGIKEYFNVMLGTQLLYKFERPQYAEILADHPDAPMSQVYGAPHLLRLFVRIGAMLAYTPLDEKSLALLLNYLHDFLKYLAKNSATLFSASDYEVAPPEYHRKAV
Sequence of UniProt Q15013 (Q15013 whole entry, looked up): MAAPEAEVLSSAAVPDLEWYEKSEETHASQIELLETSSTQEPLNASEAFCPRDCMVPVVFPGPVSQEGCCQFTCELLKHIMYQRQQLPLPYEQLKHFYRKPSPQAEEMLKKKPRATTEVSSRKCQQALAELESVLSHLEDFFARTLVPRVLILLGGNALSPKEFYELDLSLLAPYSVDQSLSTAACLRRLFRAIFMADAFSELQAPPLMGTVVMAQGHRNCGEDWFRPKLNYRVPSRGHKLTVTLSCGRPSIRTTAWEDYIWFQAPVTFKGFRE
Sequence of UniProt Q9H9A6 (Q9H9A6 whole entry, looked up): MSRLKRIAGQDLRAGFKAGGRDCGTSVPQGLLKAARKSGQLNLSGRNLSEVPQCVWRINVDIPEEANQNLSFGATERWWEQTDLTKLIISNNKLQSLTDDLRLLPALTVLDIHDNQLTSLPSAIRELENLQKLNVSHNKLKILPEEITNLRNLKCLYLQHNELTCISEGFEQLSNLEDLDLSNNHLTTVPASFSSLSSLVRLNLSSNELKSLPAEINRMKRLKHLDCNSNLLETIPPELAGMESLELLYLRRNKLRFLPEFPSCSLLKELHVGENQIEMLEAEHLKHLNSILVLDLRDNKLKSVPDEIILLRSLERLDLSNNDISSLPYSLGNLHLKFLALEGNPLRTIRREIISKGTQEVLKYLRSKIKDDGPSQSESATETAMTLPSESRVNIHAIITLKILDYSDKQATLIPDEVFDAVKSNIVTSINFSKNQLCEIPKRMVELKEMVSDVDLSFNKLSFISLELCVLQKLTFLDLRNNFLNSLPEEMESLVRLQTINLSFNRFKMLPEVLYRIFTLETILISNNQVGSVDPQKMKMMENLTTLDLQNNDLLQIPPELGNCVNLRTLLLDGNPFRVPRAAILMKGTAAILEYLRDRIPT
Sequence of UniProt Q9NZB8 (Q9NZB8 whole entry, looked up): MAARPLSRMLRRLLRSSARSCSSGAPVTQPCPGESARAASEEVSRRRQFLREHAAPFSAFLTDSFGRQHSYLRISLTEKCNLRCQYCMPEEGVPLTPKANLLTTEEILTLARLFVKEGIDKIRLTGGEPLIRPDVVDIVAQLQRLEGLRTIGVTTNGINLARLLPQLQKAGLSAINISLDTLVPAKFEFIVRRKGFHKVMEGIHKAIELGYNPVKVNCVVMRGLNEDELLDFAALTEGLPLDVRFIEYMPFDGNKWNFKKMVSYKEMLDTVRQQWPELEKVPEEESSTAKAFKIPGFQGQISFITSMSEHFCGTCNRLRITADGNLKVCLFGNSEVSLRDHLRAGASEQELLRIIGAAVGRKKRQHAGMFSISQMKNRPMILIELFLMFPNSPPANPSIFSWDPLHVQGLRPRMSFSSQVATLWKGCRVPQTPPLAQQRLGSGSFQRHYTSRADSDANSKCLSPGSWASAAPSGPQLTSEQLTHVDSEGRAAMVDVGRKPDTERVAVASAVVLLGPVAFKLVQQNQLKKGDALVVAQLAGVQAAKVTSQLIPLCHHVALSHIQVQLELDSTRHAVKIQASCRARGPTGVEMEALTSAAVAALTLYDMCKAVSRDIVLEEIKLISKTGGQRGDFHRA
Sequence of UniProt Q9UFC0 (Q9UFC0 whole entry, looked up): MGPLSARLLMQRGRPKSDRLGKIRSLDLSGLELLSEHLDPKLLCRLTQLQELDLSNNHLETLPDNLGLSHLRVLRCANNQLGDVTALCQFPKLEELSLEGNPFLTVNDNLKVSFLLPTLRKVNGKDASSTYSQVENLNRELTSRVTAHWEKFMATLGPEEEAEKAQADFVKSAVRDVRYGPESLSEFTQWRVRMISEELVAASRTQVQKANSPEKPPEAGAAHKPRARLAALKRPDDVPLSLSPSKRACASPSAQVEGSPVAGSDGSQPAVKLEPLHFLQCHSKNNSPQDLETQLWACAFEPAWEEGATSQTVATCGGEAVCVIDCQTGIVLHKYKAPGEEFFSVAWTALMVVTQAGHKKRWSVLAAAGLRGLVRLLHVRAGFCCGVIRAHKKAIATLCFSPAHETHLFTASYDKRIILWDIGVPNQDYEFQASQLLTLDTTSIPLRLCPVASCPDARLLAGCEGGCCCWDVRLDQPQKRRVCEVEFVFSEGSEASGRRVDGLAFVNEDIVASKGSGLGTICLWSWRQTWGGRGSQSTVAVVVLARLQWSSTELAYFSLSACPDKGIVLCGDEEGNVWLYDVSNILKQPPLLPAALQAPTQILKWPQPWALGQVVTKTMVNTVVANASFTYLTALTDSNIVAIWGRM
Sequence of UniProt Q8NE86 (Q8NE86 whole entry, looked up): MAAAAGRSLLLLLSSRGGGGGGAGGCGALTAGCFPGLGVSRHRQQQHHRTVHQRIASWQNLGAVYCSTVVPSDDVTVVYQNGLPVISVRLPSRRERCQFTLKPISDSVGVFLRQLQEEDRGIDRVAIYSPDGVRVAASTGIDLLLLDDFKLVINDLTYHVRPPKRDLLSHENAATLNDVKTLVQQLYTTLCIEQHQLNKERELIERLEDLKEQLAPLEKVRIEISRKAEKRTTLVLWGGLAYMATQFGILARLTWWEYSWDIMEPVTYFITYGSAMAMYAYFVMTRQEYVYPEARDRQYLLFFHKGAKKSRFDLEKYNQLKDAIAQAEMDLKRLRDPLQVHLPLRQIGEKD
Sequence of UniProt P10620 (P10620 whole entry, looked up): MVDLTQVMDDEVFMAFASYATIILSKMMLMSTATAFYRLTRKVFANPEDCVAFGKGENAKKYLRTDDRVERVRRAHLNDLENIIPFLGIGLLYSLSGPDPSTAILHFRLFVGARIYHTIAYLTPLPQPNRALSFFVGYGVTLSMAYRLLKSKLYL
Sequence of UniProt Q16644 (Q16644 whole entry, looked up): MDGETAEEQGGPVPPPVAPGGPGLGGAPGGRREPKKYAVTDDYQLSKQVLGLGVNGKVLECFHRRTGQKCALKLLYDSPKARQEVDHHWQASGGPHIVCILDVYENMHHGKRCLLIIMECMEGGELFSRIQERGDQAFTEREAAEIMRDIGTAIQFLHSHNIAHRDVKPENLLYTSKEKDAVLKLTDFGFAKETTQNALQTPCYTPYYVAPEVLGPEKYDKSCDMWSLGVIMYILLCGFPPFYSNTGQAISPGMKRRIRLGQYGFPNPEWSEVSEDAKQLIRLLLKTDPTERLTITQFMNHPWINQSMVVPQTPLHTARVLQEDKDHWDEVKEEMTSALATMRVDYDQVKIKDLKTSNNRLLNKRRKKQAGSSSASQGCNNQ
Sequence of UniProt Q9NVC6 (Q9NVC6 whole entry, looked up): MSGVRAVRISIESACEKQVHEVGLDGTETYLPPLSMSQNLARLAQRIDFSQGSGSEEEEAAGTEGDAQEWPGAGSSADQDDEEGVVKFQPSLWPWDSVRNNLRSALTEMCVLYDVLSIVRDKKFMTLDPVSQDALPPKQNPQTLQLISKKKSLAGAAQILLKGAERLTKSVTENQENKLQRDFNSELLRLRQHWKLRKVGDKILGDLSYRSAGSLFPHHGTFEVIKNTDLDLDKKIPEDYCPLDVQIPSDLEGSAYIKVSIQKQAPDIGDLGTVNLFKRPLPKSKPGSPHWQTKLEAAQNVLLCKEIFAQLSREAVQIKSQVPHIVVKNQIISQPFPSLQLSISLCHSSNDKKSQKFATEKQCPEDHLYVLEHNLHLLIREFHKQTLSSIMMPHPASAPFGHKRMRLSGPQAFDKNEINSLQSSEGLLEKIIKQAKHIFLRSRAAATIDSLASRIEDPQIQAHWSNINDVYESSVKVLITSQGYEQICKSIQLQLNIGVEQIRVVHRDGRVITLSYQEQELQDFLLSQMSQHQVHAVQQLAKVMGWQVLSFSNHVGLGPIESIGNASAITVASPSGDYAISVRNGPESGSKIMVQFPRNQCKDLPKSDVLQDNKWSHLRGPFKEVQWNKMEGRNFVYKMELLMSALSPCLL
Sequence of UniProt Q00013 (Q00013 whole entry, looked up): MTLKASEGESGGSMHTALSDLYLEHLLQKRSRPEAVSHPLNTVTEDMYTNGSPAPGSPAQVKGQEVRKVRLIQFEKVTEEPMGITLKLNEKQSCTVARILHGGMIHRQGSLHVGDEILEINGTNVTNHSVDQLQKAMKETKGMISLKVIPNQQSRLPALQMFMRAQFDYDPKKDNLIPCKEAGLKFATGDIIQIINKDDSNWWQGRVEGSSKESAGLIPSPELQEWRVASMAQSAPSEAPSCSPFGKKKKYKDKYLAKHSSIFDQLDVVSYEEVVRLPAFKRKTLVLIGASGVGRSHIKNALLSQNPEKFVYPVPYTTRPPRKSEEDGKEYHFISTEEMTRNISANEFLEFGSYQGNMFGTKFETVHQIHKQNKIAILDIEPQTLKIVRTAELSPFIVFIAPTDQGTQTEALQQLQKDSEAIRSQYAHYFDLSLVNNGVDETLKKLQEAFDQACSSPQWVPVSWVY
Sequence of UniProt O95297 (O95297 whole entry, looked up): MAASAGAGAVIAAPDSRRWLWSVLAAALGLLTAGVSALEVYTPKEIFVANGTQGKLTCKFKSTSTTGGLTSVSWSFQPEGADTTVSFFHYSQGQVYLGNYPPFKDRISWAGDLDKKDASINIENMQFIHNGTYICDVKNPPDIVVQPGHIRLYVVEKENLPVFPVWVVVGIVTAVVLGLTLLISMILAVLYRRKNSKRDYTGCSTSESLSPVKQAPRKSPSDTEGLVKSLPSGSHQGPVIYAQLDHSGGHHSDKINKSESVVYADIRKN
Sequence of UniProt O95777 (O95777 whole entry, looked up): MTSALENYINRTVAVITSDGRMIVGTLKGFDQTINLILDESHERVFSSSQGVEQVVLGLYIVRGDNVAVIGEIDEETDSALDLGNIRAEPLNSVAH

Compound in the first assay: CS(=O)(=O)N1CCN(Cc2cc3nc(-c4cccc5[nH]ncc45)nc(N4CCOCC4)c3s2)CC1 [pictilisib]
The assay is described as follows: log2 fold change, soluble protein after heating vs DMSO (PISA); higher = thermal stabilisation; K562 lysate, 10 uM; active = over 0.2 and 3.5 SD of the protein, either way, in both replicates (recomputed). The procedure, abridged:
(§1)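 Following dounce homogenisation of K562 pellets in PBS pH 7.4 with 1 mM MgCl2, crude extract at 1 mg/mL protein was incubated for 30 min with 10 μM compound. Aliquots were then heated for 3 min over 48°C-58°C and pooled, NP-40 was added to 0.5% at 4°C, and soluble protein was recovered as the supernatant at 21,000xg for 90 min. Channel-sum-equalised TMTpro 16plex LC-MS/MS quantified this protein. Each value, from duplicates, is a log-two fold change in thermal stability relative to solvent controls.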
LARS2 (UniProt Q15031): the log2 fold change was -0.073 (inactive).

In the case of LYSMD3 (UniProt Q7Z3D4), the log2 fold change was -0.039 (inactive).

With MARK3 (UniProt P27448), the log2 fold change is -0.061 (inactive).

Consider MAP2K2 (UniProt P36507), for which the log2 fold change is 0.015 (inactive).

MAD2L1BP isoform 3 (UniProt Q15013): the log2 fold change is -0.155 (inactive).

As for MOCS1 isoform 8 (UniProt Q9NZB8), the log2 fold change is -0.003 (inactive).

On to LRRC40 (UniProt Q9H9A6), for which the log2 fold change is -0.012 (inactive).

For MPZL1 (UniProt O95297), the log2 fold change was -0.026 (inactive).

MON2 isoform 5 (UniProt Q7Z3U7): the log2 fold change was -0.027 (inactive).

For LLGL1 (UniProt Q15334), the log2 fold change was -0.058 (inactive).

For MRPL10 isoform 2 (UniProt Q7Z7H8), the log2 fold change was -0.041 (inactive).

For the target LIMS1 isoform 3 (UniProt P48059), the log2 fold change was -0.019 (inactive).

In the case of MED12 isoform 2 (UniProt Q93074), the log2 fold change is 0.017 (inactive).

With METTL7A (UniProt Q9H8H3), the log2 fold change was 0.019 (inactive).

On to MED17 (UniProt Q9NVC6), for which the log2 fold change is 0.018 (inactive).

In the case of LSM8 (UniProt O95777), the log2 fold change was -0.067 (inactive).

Consider MFF isoform 2 (UniProt Q9GZY8), for which the log2 fold change is 0.028 (inactive).

Regarding LARS (UniProt Q9P2J5), the log2 fold change is -0.015 (inactive).

For MAPK9 (UniProt P45984), the log2 fold change was 0.088 (inactive).

Consider MED13L (UniProt Q71F56), for which the log2 fold change was -0.072 (inactive).

Turning to MACROD1 (UniProt Q9BQ69), the log2 fold change is -0.013 (inactive).

As for MRPL46 (UniProt Q9H2W6), the log2 fold change is 0.096 (inactive).

With MGST1 (UniProt P10620), the log2 fold change is 0.018 (inactive).

Take MGAT5 (UniProt Q09328): the log2 fold change was 0.066 (inactive).

For MAT2B (UniProt Q9NZL9), the log2 fold change was -0.028 (inactive).

On to MCMBP (UniProt Q9BTE3), for which the log2 fold change is -0.027 (inactive).

On to MICB, A0A140T979, for which the log2 fold change was -0.074 (inactive).

Regarding LSS (UniProt P48449), the log2 fold change is 0.11 (inactive).

On to MORF4L1 isoform 2 (UniProt Q9UBU8), for which the log2 fold change is 0.023 (inactive).

MAPKAPK3 (UniProt Q16644): the log2 fold change is -0.013 (inactive).

As for KPNA4 (UniProt O00629), the log2 fold change was 0.011 (inactive).

For LIG3 (UniProt P49916), the log2 fold change is 0.006 (inactive).

As to MAP4 (UniProt E7EVA0), the log2 fold change was -0.054 (inactive).

Consider MLST8 (UniProt Q9BVC4), for which the log2 fold change is -0.073 (inactive).

Take LSG1 (UniProt Q9H089): the log2 fold change is -0.044 (inactive).

For the target MPP1 (UniProt Q00013), the log2 fold change was 0.016 (inactive).

LRWD1 (UniProt Q9UFC0): the log2 fold change is -0.049 (inactive).

Consider MBD2 (UniProt Q9UBB5), for which the log2 fold change is 0.017 (inactive).

With MCU (UniProt Q8NE86), the log2 fold change is -0.041 (inactive).

Compound in a further assay: C[C@@H](Oc1cc(-c2cnn(C3CCNCC3)c2)cnc1N)c1c(Cl)ccc(F)c1Cl [crizotinib]
The description is as above. Summed up: as §1
Turning to LARS2 (UniProt Q15031), the log2 fold change was -0.047 (inactive).

As to LYSMD3 (UniProt Q7Z3D4), the log2 fold change was -0.018 (inactive).

Consider MARK3 (UniProt P27448), for which the log2 fold change is -0.206 (inactive).

Turning to MAP2K2 (UniProt P36507), the log2 fold change was 0.039 (inactive).

Consider MAD2L1BP isoform 3 (UniProt Q15013), for which the log2 fold change was -0.094 (inactive).

Turning to MOCS1 isoform 8 (UniProt Q9NZB8), the log2 fold change is -0.046 (inactive).

For the target LRRC40 (UniProt Q9H9A6), the log2 fold change was -0.007 (inactive).

On to MPZL1 (UniProt O95297), for which the log2 fold change is 0.074 (inactive).

As for MON2 isoform 5 (UniProt Q7Z3U7), the log2 fold change is -0.077 (inactive).

As for LLGL1 (UniProt Q15334), the log2 fold change is -0.025 (inactive).

For MRPL10 isoform 2 (UniProt Q7Z7H8), the log2 fold change was -0.104 (inactive).

Consider LIMS1 isoform 3 (UniProt P48059), for which the log2 fold change was 0.103 (inactive).

In the case of MED12 isoform 2 (UniProt Q93074), the log2 fold change was -0.017 (inactive).

Consider METTL7A (UniProt Q9H8H3), for which the log2 fold change was 0.177 (inactive).

In the case of MED17 (UniProt Q9NVC6), the log2 fold change is -0.029 (inactive).

Take LSM8 (UniProt O95777): the log2 fold change was 0.02 (inactive).

On to MFF isoform 2 (UniProt Q9GZY8), for which the log2 fold change is 0 (inactive).

For the target LARS (UniProt Q9P2J5), the log2 fold change was -0.043 (inactive).

Turning to MAPK9 (UniProt P45984), the log2 fold change was -0.021 (inactive).

For MED13L (UniProt Q71F56), the log2 fold change is -0.039 (inactive).

On to MACROD1 (UniProt Q9BQ69), for which the log2 fold change is -0.066 (inactive).

For MRPL46 (UniProt Q9H2W6), the log2 fold change was -0.011 (inactive).

On to MGST1 (UniProt P10620), for which the log2 fold change is 0.003 (inactive).

As to MGAT5 (UniProt Q09328), the log2 fold change is -0.051 (inactive).

With MAT2B (UniProt Q9NZL9), the log2 fold change is 0.007 (inactive).

In the case of MCMBP (UniProt Q9BTE3), the log2 fold change is -0.032 (inactive).

As to MICB, A0A140T979, the log2 fold change is -0.067 (inactive).

In the case of LSS (UniProt P48449), the log2 fold change is 0.252 (active).

Regarding MORF4L1 isoform 2 (UniProt Q9UBU8), the log2 fold change is 0.025 (inactive).

As for MAPKAPK3 (UniProt Q16644), the log2 fold change was -0.026 (inactive).

For KPNA4 (UniProt O00629), the log2 fold change is -0.044 (inactive).

As for LIG3 (UniProt P49916), the log2 fold change is -0.044 (inactive).

Turning to MAP4 (UniProt E7EVA0), the log2 fold change was -0.163 (inactive).

Regarding MLST8 (UniProt Q9BVC4), the log2 fold change is 0.004 (inactive).

As for LSG1 (UniProt Q9H089), the log2 fold change was -0.191 (inactive).

Regarding MPP1 (UniProt Q00013), the log2 fold change was 0.001 (inactive).

With LRWD1 (UniProt Q9UFC0), the log2 fold change is -0.199 (inactive).

Turning to MBD2 (UniProt Q9UBB5), the log2 fold change is 0.006 (inactive).

MCU (UniProt Q8NE86): the log2 fold change is -0.125 (inactive).
